Test results reported in ChEMBL document CHEMBL3988442, “University of Dundee, Small-Polar-MMV Screening Library” (2021).
In all, about 48,000 compounds went through this assay and about 13,000 (27%) showed an effect of 50% or more. Some of the results follow.

Each molecule was assayed on Wolbachia pipientis (assay: Anti-Wolbachia Cell-Based Screen). Conditions: 5 µM.
Format: functional
Parameters: scale not given: in the data most compounds retested in dose-response had high values

Row | SMILES | Percent Effect [%]
1 | CS(=O)(=O)N1CCC(c2nc3ccc(-c4cccc(F)c4)cn3n2)CC1 | 121.7
2 | COCCC1(CO)CCCN(C(=O)c2ccc(C(C)C)[nH]c2=O)C1 (configuration not stated) | 9.971
3 | Cc1cnn(CC2CCCCN2C(=O)c2cnc3n[nH]c(C)c3c2)c1 (configuration not stated) | 131.8
4 | CS(=O)(=O)N1CCc2ccc(C(=O)N3CCn4ncnc4C3)cc21 | 111.8
5 | Cc1nnc2n1CCN(C(=O)c1cnc3c(cnn3CC(C)C)c1)C2 | -2.285
6 | CCc1ocnc1C(=O)N1CCC2(CCCN(CC(C)(C)C)C2=O)C1 (configuration not stated) | 100.3
7 | CCCN1CCN(C(=O)c2cc[nH]n2)[C@H]2CS(=O)(=O)C[C@H]21 | 3.177
8 | Cc1ccc2c(c1)C(N(C)C)CC21CCN(CCO)CC1.O=C(O)C(F)(F)F.O=C(O)C(F)(F)F (configuration not stated) | 1.059
9 | CCOC(C)c1nc(Cn2cc(-n3cccc3)cn2)cs1 (configuration not stated) | -7.68
10 | O=C(CNc1cccc(CC(F)(F)F)c1)NCc1ccco1 | 5.703
11 | O=C(CCNC(=O)c1ccoc1)Nc1cc(F)ccc1F | -1.29
12 | Nc1nc2nc(C3CCCN(C(=O)c4cnccn4)C3)ccc2s1 (configuration not stated) | 126
13 | CS(=O)(=O)c1ccc2c(c1)N(C(=O)Cc1cccc(F)c1)CCC2 | 1.079
14 | CCc1nc2n(n1)CC(NCc1cc(OC)c3c(c1)OCO3)CC2 (configuration not stated) | 105
15 | Cc1cc(C(=O)N2CCCC2)ccc1NCC(=O)N1CCOCC1 | 96.96
16 | Cc1nc(CNC(C)c2cccc(N3CCCC3=O)c2)cs1.Cl (configuration not stated) | -6.766
17 | CC1CCCCN1C1CN(c2nc(C3CCCC3)nc3c2cnn3C)C1 (configuration not stated) | 0.03102
18 | O=C(NCc1ccccn1)C1CN(c2nc3ccccc3s2)CCN1 (configuration not stated) | 4.696
19 | CN(C)CC1CN(Cc2cccc(C(=O)N(C)C)c2)CCO1 (configuration not stated) | 13.75
20 | COCCN1C[C@@H]2CN(c3cnccn3)C[C@@H]2C1=O | -23.71
21 | CCc1n[nH]c(C2CN(C(=O)c3ccc4c(c3)COC4)CCO2)n1 (configuration not stated) | 136

Row | SMILES | Percent Effect [%]
22 | Cc1ncc(CN(C)C(=O)Nc2cccc(N3CCOC3=O)c2)s1 | -2.518
23 | CC(C(=O)N1CCc2ccccc2C1)N(C)Cc1cscn1 (configuration not stated) | -9.272
24 | Cn1cc(CN2CCOC[C@H]2c2nc(C(C)(C)C)co2)c2ccccc21 | -4.393
25 | CCCN1CCCn2nc(CNC(=O)CN(C)C3CCCC3)cc2C1 | -1.804
26 | CNC(=O)N1CCC2(CC1)CN(C)c1ccc(F)cc12 | -1.265
27 | O=C(Cc1ccc2c(c1)OCCO2)NC1CCN(CC(F)F)CC1 | 2.104
28 | Cn1cc(-c2nc(CNCCn3cccn3)cs2)cn1 | 1.057
29 | CN(C)c1cc2c(nn1)CCN(C(=O)Cc1ccc3c(c1)CCO3)C2 | -10.79
30 | CN(CCNS(C)(=O)=O)CC(c1cccs1)N1CCOCC1 (configuration not stated) | -6.912
31 | N#Cc1cccc(N2CCC3(CCC(=O)N(CCCO)C3)CC2)n1 | -9.323
32 | Cc1cc(NC(=O)CCNC(C)(C)c2nc(C)c(C)s2)no1 | -5.204
33 | CCc1cc(CN(C)Cc2nc(-c3ccc(OC)cc3F)oc2C)on1 | -9.467
34 | CC(=O)N1CCC2(CC1)CN(CC1CC1)c1ccc(F)cc12 | 110.5
35 | F[C@@H]1CN(CC2CC2)C[C@@H]1OCc1nc2ccc(C(F)(F)F)cc2[nH]1 | -10.92
36 | O=C(O)COc1ccc(Cl)cc1CN1CCC2(CCNCC2)CC1 | -7.41
37 | Cc1csc(C2CCCCN2C(=O)CN(C)Cc2ccccc2)n1 (configuration not stated) | -0.5019
38 | Cc1ccc(OCC(O)CN2CCC(Cn3cc(C)cn3)CC2)cc1 (configuration not stated) | 122.4
39 | COc1ccc(CNC(=O)N2CCC(Cc3cnn(C)c3)C2)cc1C (configuration not stated) | -1.04
40 | O=C(NCc1ccco1)[C@H]1CC[C@@H]2[C@@H](CCN2Cc2cccnc2)O1.O=C(O)C(F)(F)F.O=C(O)C(F)(F)F | -10.47
41 | COCC1c2nnn(CC3CC3)c2CCN1C(=O)c1ccnnc1 (configuration not stated) | -5.349
42 | CNC(=O)CCCNc1cc(C)nc2cc(C)nn12 | 1.816

Row | SMILES | Percent Effect [%]
43 | CC(CNC(=O)NCc1ccc2c(c1)OCO2)CC1(C)OCCO1 (configuration not stated) | -13.46
44 | C1CC1c1nsc(N2CCN(C3CC3)CC2)n1 | -1.801
45 | CC(C)N(C)C(=O)c1ccc(Cl)c(NC(=O)COCC2CC2)c1 | -4.037
46 | OC1(CNCc2noc(Cc3ccccc3)n2)CCCNC1 (configuration not stated) | 0.3473
47 | NC(=O)C(CNC(=O)CCc1ccccc1)Cc1ccc(F)cc1 (configuration not stated) | 119.3
48 | CC(C)c1nnc(NC(=O)CSCc2cc(=O)n3ccccc3n2)s1 | 114.5
49 | Cc1ccc2c(c1)C1(CCNCC1)CC2N1CCOCC1 (configuration not stated) | 0.9204
50 | O=C(NCC1(CO)CC1)c1ccccc1Br | -13.86
51 | COc1cc(F)ccc1-c1cc(N)ccn1 | -8.193
52 | CN(C)CCN1CCC2(CCN(C(=O)c3ccncc3)CC2)C1=O.O=C(O)C(F)(F)F.O=C(O)C(F)(F)F | 99.78
53 | CSC1(CNc2ccc(Br)cn2)CCOCC1 | -9.614
54 | Cc1ccc(OCC(O)CN(C)CC(=O)Nc2cc(C)on2)c(C)c1 (configuration not stated) | 9.432
55 | CCOCc1ccccc1NC(=O)NC1CCN(C2CCCC2)C1 (configuration not stated) | -8.399
56 | Cn1cccc1C(=O)OCCNC(=O)c1ccccc1 | -6.195
57 | Cn1ncc(NC(=O)Cn2ccc(-c3ccc(F)cc3)n2)n1 | 6.673
58 | NC(=O)c1cnc(NC2CCN(C(=O)C3CC3)CC2)c(Cl)c1 | 4.189
59 | COCCO[C@H]1CCN(C(=O)c2ccno2)[C@H]1Cc1ccncc1.O=C(O)C(F)(F)F | -8.897
60 | Cc1ncc(S(C)(=O)=O)c(N2CCCCCC2)n1 | 3.738
61 | O[C@@H]1C[C@H]2CN(Cc3ccccc3Cl)[C@H](Cc3ccccc3)CN2C1 | 117.1
62 | CCC(Nc1ccc(CCN2CCCCC2)cc1)C(N)=O (configuration not stated) | 104.3
